In PubChem BioAssay AID1851 (National Center for Advancing Translational Sciences (NCATS), 2009):
About 5,100 (32%) of roughly 16,000 compounds were called active. Another 25% or so got no clear call; they are omitted. Calls follow the shape of the dose curve; as a rule, active = well fitted curve in the direction sought with a large enough effect; inconclusive = small, poorly fitted or top-dose-only effect, or effect the other way; inactive = no such curve, though single readings can be large or run the other way. This is one part of the list.

These molecules were tested against Cytochrome P450 3A4 (Homo sapiens) (UniProt P08684) (assay: Cytochrome panel assay with activity outcomes). Conditions: recombinant CYP, pro-luciferin dealkylation, luminescence, p450-cyp3a4; series mostly up to 57.1 µM; activity, negative = inhibition: at the top concentration.
% is scaled to controls: 0 for no effect and ±100 for the full control effect.

Cytochrome P450 3A4 (Homo sapiens), sequence (P08684 whole entry, looked up): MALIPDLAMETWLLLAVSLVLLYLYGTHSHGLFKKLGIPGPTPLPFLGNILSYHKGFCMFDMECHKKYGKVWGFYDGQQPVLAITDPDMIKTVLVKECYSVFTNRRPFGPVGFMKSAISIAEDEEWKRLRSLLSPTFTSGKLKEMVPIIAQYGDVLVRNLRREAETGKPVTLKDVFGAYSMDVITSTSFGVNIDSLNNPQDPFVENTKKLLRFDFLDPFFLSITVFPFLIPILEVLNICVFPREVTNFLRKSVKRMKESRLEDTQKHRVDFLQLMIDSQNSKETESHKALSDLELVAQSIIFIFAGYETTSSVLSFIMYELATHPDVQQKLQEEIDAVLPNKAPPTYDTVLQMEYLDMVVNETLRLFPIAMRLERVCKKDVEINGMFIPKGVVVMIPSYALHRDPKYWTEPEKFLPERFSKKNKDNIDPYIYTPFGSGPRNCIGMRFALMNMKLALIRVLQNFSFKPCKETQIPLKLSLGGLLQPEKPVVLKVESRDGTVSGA

Q: Which “activity, negative = inhibition” value does the source give for Cc1nc(Sc2ccccc2)c(C#N)cc1-c1ccccc1 here?
A: Its value is -21.7% (inactive).

Q: CNc1csc(C)c(C)c1=O was tested. Which “activity, negative = inhibition” value did it give?
A: The value was -19.3% (inactive).

Q: With Cc1nn(C(=O)CN2C(=O)c3ccccc3C2=O)c(C)c1Br as the molecule, how does the “activity, negative = inhibition” value read?
A: Its value is 11.3% (inactive).

Q: How did the AC50 turn out when C#CCSc1nc(Cc2ccc(Cl)cc2)nc2ccccc12 was run?
A: The AC50 was 15.8 µM (active).

Q: How did the AC50 turn out when CS(=O)(=O)Nc1cccc(-c2cncnc2NCc2cccs2)c1 was run?
A: Its AC50 is 0.398 µM (active).

Q: Which AC50 does the source give for CCN(C(=O)COc1cc(=O)n(C)c2ccccc12)c1cccc(Cl)c1 here?
A: Its AC50 is 3.55 µM (active).

Q: C/C(CC/C(C)=N/O)=N/O was tested. Which activity, negative = inhibition did it give?
A: The activity, negative = inhibition was -10.6% [at 11.4 µM] (inactive).

Q: COc1ccccc1CNc1ccnc(-c2ccc(C(=O)N(C)C)cc2)n1 was tested. Which AC50 did it give?
A: The AC50 was 25.1 µM (active).

Q: Which AC50 does the source give for Cc1ccc(CNC(=O)C2(NC(=O)Nc3ccc(C)cc3)CCCCC2)cc1 here?
A: The AC50 was 2.51 µM (active).

Q: Nc1ncnc2c1ncn2[C@H]1O[C@@H](C(=O)OCCO)[C@@H](O)[C@H]1O was tested. Which activity, negative = inhibition did it give?
A: Its activity, negative = inhibition is -12.9% [at 11.4 µM] (inactive).

Q: How did the AC50 turn out when O=C(Nc1ccc2oc(-c3ccccc3F)nc2c1)c1ccc2c(c1)OCCO2 was run?
A: Its AC50 is 3.16 µM (active).

Q: For COCCn1c(=O)c(CCc2ccccc2)nc2cnc(N(C)C)nc21, which AC50 is on record?
A: The AC50 was 15.8 µM (active).

Q: Cc1cccc(CNc2ncncc2-c2cccc(NS(C)(=O)=O)c2)c1 was tested. Which AC50 did it give?
A: Its AC50 is 0.158 µM (active).

Q: How did the “activity, negative = inhibition” value turn out when CCNC(=O)NC1(C(=O)Nc2ccc3c(c2)OCCO3)CCCCC1 was run?
A: Its value is -6.09% (inactive).

Q: Which “activity, negative = inhibition” value does the source give for CCOc1ccc(-c2nnc3ccc(SC)nn23)cc1 here?
A: The value was 9.6% (inactive).

Q: For N#Cc1ccc(-c2ccc(F)cc2)nc1Oc1ccc(Cl)c(Cl)c1, which “activity, negative = inhibition” value is on record?
A: The value was -17.9% (inactive).

Q: Which “activity, negative = inhibition” value does the source give for Nc1nc(Nc2ccccc2)nc2c1ncn2[C@@H]1O[C@@H](CO)[C@H](O)[C@H]1O here?
A: The value was -18.5% (inactive).

Q: With CCCCSc1ccc2nc(-c3ccc(C#N)cc3)cn2c1 as the molecule, how does the activity, negative = inhibition read?
A: The activity, negative = inhibition was 20.1% [at 2.29 µM] (inactive).

Q: CC1(C)S[C@@H]2[C@H](NC(=O)[C@@H](N)c3ccc(O)cc3)C(=O)N2[C@H]1C(=O)O was tested. Which activity, negative = inhibition did it give?
A: The activity, negative = inhibition was 9.74% [at 25.6 µM] (inactive).

Q: With CC(C)[C@H](NC(=O)OC(C)(C)C)[C@@H](O)CC(=O)OC(C)(C)C as the molecule, how does the activity, negative = inhibition read?
A: The activity, negative = inhibition was -23.3% [at 11.4 µM] (inactive).

Q: For CC(=O)OC[C@@H]1O[C@H](C/C=N\O[C@@H](C)c2cn([C@H]3COC[C@H]3O)nn2)C=C[C@@H]1OC(C)=O, which activity, negative = inhibition is on record?
A: Its activity, negative = inhibition is -11.8% [at 11.4 µM] (inactive).

Q: Which “activity, negative = inhibition” value does the source give for COc1ccc(-c2nnc3n2N=C(C)CS3)cc1 here?
A: The value was -7.27% (inactive).

Q: How did the “activity, negative = inhibition” value turn out when COc1cc(-c2ccc(=O)[nH]n2)ccc1OC(F)F was run?
A: Its value is -15.5% [at 25.6 µM] (inactive).

Q: For CCO[C@H](c1cc(OC)cc([N+](=O)[O-])c1OC)[C@H](C)/C=C\CC(=O)OC, which AC50 is on record?
A: The AC50 was 3.98 µM (active).

Q: Which AC50 does the source give for COc1ccccc1N(CC(=O)NCC1CCCO1)C(=O)CNS(=O)(=O)c1ccc(C)cc1 (stereo unspecified) here?
A: Its AC50 is 7.94 µM (active).

Q: CC(=O)Nc1ccc2c(c1)/C(=C/c1ccc([N+](C)(C)C)cc1)c1ccccc1-2 was tested. Which activity, negative = inhibition did it give?
A: Its activity, negative = inhibition is -11.9% [at 11.4 µM] (inactive).
